Several values for one entry are separate records, joined by “and”; a condition that tells them apart may be missing. Equal values may be shown once. Inconclusive results are not listed. Some compounds were tested as several samples or in several runs, with calls that do not always agree. Activity calls are given as the source filed them. The call rests on the fitted dose curve; in most records, active means well fitted curve in the direction sought with a large enough effect; inconclusive means small, poorly fitted or top-dose-only effect, or another doubt; inactive means no such curve, though single readings can be large; an effect the other way counts as inactive or inconclusive.
Tests used:
[1] = qHTS assay for measurement of the activity of small molecule inhibitors on Zika virus induced Caspase-3 activity in human iPSC derived neural progenitor cells (hNPCs) (AID 1224857); further: % of control where 0% means no effect; nearly all actives have a fitted effect of over 65% in size
Summary of the method: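 Cells were plated at 350 per well and grown 16 to 20 hours. Compound pretreatment lasted one hour, after which ZIKV (2 FFU/cell) was added for 6 hours. Percent inhibition was normalized between uninfected and infected controls.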

[2] = qHTS assay for measurement of the activity of small molecule inhibitors on Zika virus induced Caspase-3 activity in human astrocytoma cells (AID 1224859);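 further: plate controls were ZIKV-infected untreated cells for no effect and uninfected cells for full effect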
Summary of the method: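 Percent inhibition of virus-induced caspase-3/7 signal is calculated against uninfected and ZIKV-infected control cells. Cells are SNB-19, infected at 2 FFU/cell for 6 h after 1 h compound exposure.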

[3] = qHTS Screen of the MIPE 4.0 Collection Against Ewings Sarcoma (RDES) (AID 1259252); further: nearly all actives have a fitted effect of over 35% in size; further: potency means the concentration at half of the fitted maximal effect
Summary of the method: (§1)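 Here, cells in 5% FBS RPMI were exposed for two days (48 h) to compound dilutions added four hours after plating. ATP-based CellTiter-Glo luminescence measured viability, normalized to vehicle and no-cell blanks.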

[4] = qHTS Screen of the MIPE 4.0 Collection Against Ewings Sarcoma (TC71) (AID 1259253); further: nearly all actives have a fitted effect of over 40% in size; further: potency means the concentration at half of the fitted maximal effect
Summary of the method: as §1

[5] = qHTS Screen of the MIPE 4.0 Collection Against Ewings Sarcoma (EW8) (AID 1259255); further: nearly all actives have a fitted effect of over 35% in size; further: potency means the concentration at half of the fitted maximal effect;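 on viability: 100% = DMSO-treated cells and 0% = medium-only wells without cells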
Summary of the method: as §1

[6] = qHTS Screen of the MIPE 4.0 Collection Against Ewings Sarcoma (TC32) (AID 1259256); further: nearly all actives have a fitted effect of over 45% in size; further: potency means the concentration at half of the fitted maximal effect
Summary of the method: as §1

[7] = Identifying Small Molecule Inhibitors of Pancreatic Cancer Stem Cells (A2780, Spheroid) (AID 1259357); conditions: Potency: A2780 spheroid viability;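 further: compound exposure lasted 48 h before the ATP luminescence read; 100% = DMSO treated cells and 0% = wells without cells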
Summary of the method: (§2)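 Monolayer and spheroid cultures are compared. Spheroids form over 14 days in stem cell medium on hydrogel-coated low-attachment plates, then are exposed to compound for 48 h before CellTiter-Glo luminescence.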

[8] = P-glycoprotein substrates identified in KB-8-5-11 adenocarcinoma cell line, qHTS therapeutic library screen (AID 1346987); further: nearly all actives have a fitted effect of over 65% in size; further: potency means the concentration at half of the fitted maximal effect; on activity change, negative = cytotoxicity: series mostly up to about 44 µM; on the % scale 0 is the no-effect control and ±100 the full control effect
Summary of the method: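 Steps: plate 500 KB-8-5-11 cells/well in DMEM + 10% FCS (colchicine removed); pin compounds in dose-response; incubate 72 h, 37 degree C, 5% CO2; add CellTiter-Glo, 5 min; read luminescence.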

[9] = Identifying Small Molecule Inhibitors of Pancreatic Cancer Stem Cells (SN12C, Adherent) (AID 1259358);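 further: cell survival measured after 48 h of compound exposure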; further: potency means the concentration at half of the fitted maximal effect
Summary of the method: (§3)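 Luminescent ATP readout (CellTiter-Glo) quantifies surviving cells after a 48 h drug incubation. Normalization uses DMSO wells as no inhibition and media-only wells as full inhibition; bortezomib served as positive control.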

[10] = Identifying Small Molecule Inhibitors of Pancreatic Cancer Stem Cells (SN12C, Spheroid) (AID 1259360); conditions: Potency: SN12C spheroid viability; further: potency means the concentration at half of the fitted maximal effect
Summary of the method: as §2

[11] = Identifying Small Molecule Inhibitors of Pancreatic Cancer Stem Cells (A278, Adherent) (AID 1259361); further: nearly all actives have a fitted effect of over 35% in size
Summary of the method: as §3

[12] = P-glycoprotein substrates identified in KB-3-1 adenocarcinoma cell line, qHTS therapeutic library screen (AID 1346986); further: nearly all actives have a fitted effect of over 60% in size;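 further: potency means the concentration at half of the fitted maximal effect; potency is for cytotoxicity meaning loss of cell viability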
Summary of the method: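 Resistance attributable to P-gp was assessed by comparing AC50 in KB-8-5-11 with parental KB-3-1 and by tariquidar reversal. Cells were exposed 72 h and viability read by CellTiter-Glo.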

[13] = NS1 protein of Zika virus - qHTS assay to identify small molecule inhibitors in human HEK 293 cells (AID 1347053); further: nearly all actives have a fitted effect of over 55% in size; further: potency means the concentration at half of the fitted maximal effect
Summary of the method: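 HEK 293; 20 h pre-culture, 37 C/5% CO2; cpd 1 h pre-infection; ZIKV MR766, MOI = 0.5, 24 h, 37 C; TR-FRET NS1 readout (two anti-NS1 Abs); norm. to no-virus vs infected.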

[14] = Identifying Small Molecule Inhibitors of Pancreatic Cancer Stem Cells (Panc1, Spheroid) (AID 1259359);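 further: potency means the concentration at half of the fitted maximal effect; compound exposure lasted 48 h before reading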
Summary of the method: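 Cytotoxicity read by CellTiter-Glo luminescence after 48 h compound exposure at 37C; percent activity scaled between DMSO-treated cells and cell-free wells. Spheroid formats used cells pre-formed 14 days in stem cell media on hydrogel.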

SMILES	Potency [1]	Potency [2]	Potency [3]	Potency [4]	Potency [5]	Potency [6]	Potency [7]	activity change, negative = cytotoxicity [8]	Potency [9]	Potency [10]	IC50 (viability decrease) [11]	Potency [8]	Potency [12]	Potency [13]	Potency [14]
CC(=O)c1c(C)c2cnc(Nc3ccc(N4CCNCC4)cn3)nc2n(C2CCCC2)c1=O	inactive	inactive	18.7 µM (active)	5.26 µM (active)	20.9 µM (active)	14.8 µM (active)	inactive	6.87% [at 5.11 µM] (inactive)							
C[C@@H](Oc1cc(-c2cnn(C3CCNCC3)c2)cnc1N)c1c(Cl)ccc(F)c1Cl	inactive	inactive	16.6 µM (active)	14.8 µM (active)	10.5 µM (active)	4.18 µM (active)			18.7 µM (active)	20.9 µM (active)	4.18 µM (active)	13.2 µM (active) and 16.4 µM (active) and 11.6 µM (active)			
CC(C)(O)CCc1ccc(OCc2cc(-c3cccc(OC(F)F)c3)c3ncccc3c2)cc1	inactive	inactive	inactive	inactive	inactive	inactive			inactive						
Cn1c(CNc2ccc(C(=N)N)cc2)nc2cc(C(=O)N(CCC(=O)O)c3ccccn3)ccc21	inactive	inactive	inactive	inactive	inactive	inactive						inactive	inactive	inactive	
Nc1ccccc1NC(=O)c1ccc(CNc2nccc(-c3cccnc3)n2)cc1	inactive	inactive	1.32 µM (active)	1.05 µM (active)	1.05 µM (active)	0.935 µM (active)					1.18 µM (active)	2.96 µM (active) and 2.31 µM (active)		inactive	
CN(C1CCc2c(c3ccccc3n2CC(=O)O)C1)S(=O)(=O)c1ccc(F)cc1 (centres undefined)	inactive	inactive	inactive	inactive	inactive	inactive						inactive	inactive	inactive	
Nc1nc(NCCNc2ncc(-n3ccnc3)c(-c3ccc(Cl)cc3Cl)n2)ccc1[N+](=O)[O-]	inactive	inactive	0.833 µM (active)	inactive	inactive	9.35 µM (active)						inactive	inactive	inactive	
COc1ccc(-c2cc3c(C)nc(N)nc3n(C3CCC(OCCO)CC3)c2=O)cn1 (centres undefined)	inactive	inactive	0.118 µM (active)	0.0743 µM (active)	0.0662 µM (active)	0.0264 µM (active)						41.8 nM (active) and 366 nM (active)	0.184 µM (active)	1.48 µM (active)	
O=C(NCCCNc1nc(Nc2cccc(NC(=O)N3CCCC3)c2)ncc1I)c1cccs1	inactive	inactive	13.2 µM (active)	16.6 µM (active)	1.87 µM (active)	2.35 µM (active)					6.62 µM (active) and 14.8 µM (active)	16.6 µM (active)	11.6 µM (active)		
CCN1CCN(CC(=O)Nc2ccc(-c3cccc4c(=O)cc(N5CCOCC5)oc34)c3sc4ccccc4c23)CC1	inactive	inactive	8.33 µM (active)	6.62 µM (active)	16.6 µM (active)	1.32 µM (active)				14.8 µM (active)	4.18 µM (active)	2.96 µM (active)	1.88 µM (active)	inactive	16.6 µM (active)
CCC[C@H](NC(=O)C(C#N)=Cc1cccc(Br)n1)c1ccccc1	inactive	inactive	7.43 µM (active)	7.43 µM (active)	6.62 µM (active)	7.43 µM (active)					26.4 µM (active)	18.7 µM (active)		14.8 µM (active)	
O=C(c1cncc(Br)c1)N1CCC(N2CCCC2)CC1	inactive	inactive	inactive	inactive	inactive	inactive						inactive	inactive		
CN1CCN(c2cc(C(=O)Nc3ccc4c(c3)-c3c(c(C(N)=O)nn3-c3ccc(F)cc3)CC4)c(Cl)cn2)CC1	inactive	inactive	2.64 µM (active)	4.18 µM (active)	20.9 µM (active)	13.2 µM (active)					23.5 µM (active)	23.5 µM (active)	29.1 µM (active)	26.4 µM (active)	23.5 µM (active)
Nc1nccc(Oc2ccc(NC(=O)c3c[nH]cc(-c4ccc(F)cc4)c3=O)cc2F)c1Cl	inactive	inactive	1.66 µM (active)	2.96 µM (active)	0.743 µM (active)	2.64 µM (active)					23.5 µM (active)	23.5 µM (active) and 16.4 µM (active)		inactive	
CCn1nnc2c(N3CCOCC3)nc(-c3ccc(NC(=O)Nc4ccc(C(=O)N5CCN(C)CC5)cc4)cc3)nc21	inactive	inactive	0.0148 µM (active)	0.0418 µM (active)	0.0066 µM (active)	0.0074 µM (active)							0.058 µM (active)		
Cc1cc(Nc2cc(N3CCN(C)CC3)nc(C=Cc3ccccc3)n2)n[nH]1	inactive	inactive	5.4 µM (active)	2.41 µM (active)	1.71 µM (active)	2.41 µM (active)				inactive	2.35 µM (active)	6.05 µM (active)		21.5 µM (active)	
CCCCOc1c(C(=O)c2c(F)cc(C)cc2F)cnc2n[nH]cc12	inactive	inactive	2.96 µM (active)	2.96 µM (active)	18.7 µM (active)	16.6 µM (active)						inactive	inactive and 3.66 µM (active)	inactive	

Reference: PubChem BioAssay (NCATS)
